# Measured values taken from ChEMBL document CHEMBL1157539, “Thousands of chemical starting points for antimalarial lead identification” (Nature, 2010).
# Tested on: HepG2
# Assay: GSK_TCMDC: Percent inhibition of human HepG2 cell line. Test compounds present at 10uM.
# Assay type: functional
row,Compound,Inhibition
1,CCCCc1cc(O)c2c(c1)OC(C)(C)C=C2C1=CCN(Cc2ccccc2)CC1,9%
2,CCN1CCN(c2cc(C)c3cc(NC(=O)C=Cc4cccc(OC)c4OC)ccc3n2)CC1,18%
3,CC(=O)Nc1nc(C(=O)Nc2cccc(-c3ccc(-c4nc5cccc(C)c5[nH]4)cc3)c2)cs1,100%
4,O=C(O)C(F)(F)F.OC1(c2ccccc2)CCN(Cc2cccc(-c3c[nH]c4nc(NC5CCCC5)ncc34)c2)C1 (stereo unspecified),42%
5,CNCCNCc1ccc(-c2ccc(-c3nc4cccc(C)c4[nH]3)cc2)cc1.O=C(O)C(F)(F)F,19%
6,COc1ccc(Nc2ncc3c(-c4cccc(NC(=O)Cc5ccncc5)c4)c[nH]c3n2)cc1OC,23%
7,Clc1ccccc1CNc1noc(-c2sccc2Br)n1,0%
8,CCc1c(C(=O)NC2CCC(N3CCC(c4ccccc4OC)CC3)CC2)[nH]c2ccc(Br)cc12 (stereo unspecified),85%
9,N#Cc1ccc(NC(=O)c2ccc(C(=O)NCCCCN3CCC(c4ccc5c(c4OCCOC4CCCCO4)CCCC5)CC3)cc2)cc1 (stereo unspecified),72%
10,CC1CCN(Cc2cccc(C(=O)NCc3ccc(F)c(-c4cccc(CN5CCN[C@@H](C)C5)c4)c3)c2)CC1.O=C(O)C(F)(F)F,26%
11,OC(CNc1ccnc(Nc2ccc(Cl)cc2)n1)c1cccc(C(F)(F)F)c1 (stereo unspecified),9%
